{
  "source": "PubChem BioAssay (NCATS)",
  "key": {"[1]": {"target": "DNA dC->dU-editing enzyme APOBEC-3G (Homo sapiens) (UniProt Q9HC16)", "sequence (Q9HC16 whole entry, looked up)": "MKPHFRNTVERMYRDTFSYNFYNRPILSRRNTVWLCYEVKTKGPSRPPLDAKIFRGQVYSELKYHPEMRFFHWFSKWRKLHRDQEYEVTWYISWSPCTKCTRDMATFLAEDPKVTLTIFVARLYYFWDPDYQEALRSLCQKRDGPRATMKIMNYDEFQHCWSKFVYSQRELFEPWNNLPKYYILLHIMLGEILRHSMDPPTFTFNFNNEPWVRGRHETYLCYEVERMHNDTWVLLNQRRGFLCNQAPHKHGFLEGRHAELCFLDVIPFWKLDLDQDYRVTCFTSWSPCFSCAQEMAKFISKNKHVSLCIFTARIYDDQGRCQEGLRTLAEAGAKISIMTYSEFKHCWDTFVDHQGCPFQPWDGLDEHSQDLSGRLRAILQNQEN", "test": "qHTS for inhibitors of Vif-A3G interactions: Validation (AID 588379)", "summary_of_the_method": "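Yellow fluorescence (Ex 488, Em 500-530) of Vif-coexpressing HeLa A3G-eYFP cells, scanned by Acumen cytometer, reports blocked A3G degradation. Cells plated at 700/well overnight at 37 deg C before compound addition, then a further overnight compound incubation at 37 deg C.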"}, "[2]": {"target": "Cytochrome P450 3A4 (Homo sapiens) (UniProt P08684)", "sequence (P08684 whole entry, looked up)": "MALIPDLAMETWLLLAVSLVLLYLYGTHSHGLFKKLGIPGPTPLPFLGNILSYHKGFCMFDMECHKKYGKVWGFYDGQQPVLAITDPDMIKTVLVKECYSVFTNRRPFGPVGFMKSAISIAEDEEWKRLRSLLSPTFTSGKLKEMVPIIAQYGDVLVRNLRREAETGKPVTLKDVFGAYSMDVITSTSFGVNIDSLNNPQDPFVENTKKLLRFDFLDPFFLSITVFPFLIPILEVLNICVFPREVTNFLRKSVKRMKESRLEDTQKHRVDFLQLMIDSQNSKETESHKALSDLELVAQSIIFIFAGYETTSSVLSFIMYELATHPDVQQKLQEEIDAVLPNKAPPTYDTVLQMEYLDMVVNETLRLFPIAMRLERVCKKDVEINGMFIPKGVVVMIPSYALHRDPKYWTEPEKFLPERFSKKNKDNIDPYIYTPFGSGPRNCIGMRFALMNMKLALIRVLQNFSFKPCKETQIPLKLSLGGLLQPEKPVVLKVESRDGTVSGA", "test": "qHTS Assay for Inhibitors and Substrates of Cytochrome P450 3A4 (AID 884); further: nearly all actives have a fitted effect of over 50% in size; further: potency means the concentration at half of the fitted maximal effect", "summary_of_the_method": "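Luminescent readout of luciferin produced by CYP3A4 (20 nM) dealkylation of Luciferin-PPXE, 25 uM (its KM). NADPH-driven reaction ran 60 min at RT after 10 min compound preincubation; data scaled to 57 uM ketoconazole as 100% inhibition.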"}, "[3]": {"target": "Mitogen-activated protein kinase 10 (Mus musculus) (UniProt Q61831)", "test": "JNK3 AlphaScreen Assay (AID 530; active means well fitted curve in either direction with a large enough effect, not every such curve was filed as active;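 further: kinase came from lysate of stimulated human HepG2 cells; signal reports phosphorylation of biotinylated GST-cJun 1-79 at Ser73 with 10 µM ATP; series mostly up to about 57 µM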)", "summary_of_the_method": "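qHTS titrations with 15 min compound pre-incubation before adding ATP (10 uM final). Read-out: AlphaScreen of Ser73-phosphorylated biotin-GST-cJun using HepG2 lysate JNK3 activated by IL-1β and TNFα.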"}, "[4]": {"target": "Cytochrome P450 3A4 (Homo sapiens) (UniProt P08684)", "test": "qHTS Assay for Activators of Cytochrome P450 3A4 (AID 885); further: nearly all actives have a fitted effect of over 65% in size", "summary_of_the_method": "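Luminescent readout of luciferin formed from 25 uM Luciferin-PPXE (KM level) by 20 nM CYP3A4 in 200 mM KPO4, with 60 min NADPH-driven reaction at room temperature after 10 min compound exposure. Ketoconazole (57 uM) defined 100% inhibition.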"}, "[5]": {"target": "3',5'-cyclic-AMP phosphodiesterase 4B (Homo sapiens) (UniProt Q07343)", "sequence (Q07343 whole entry, looked up)": "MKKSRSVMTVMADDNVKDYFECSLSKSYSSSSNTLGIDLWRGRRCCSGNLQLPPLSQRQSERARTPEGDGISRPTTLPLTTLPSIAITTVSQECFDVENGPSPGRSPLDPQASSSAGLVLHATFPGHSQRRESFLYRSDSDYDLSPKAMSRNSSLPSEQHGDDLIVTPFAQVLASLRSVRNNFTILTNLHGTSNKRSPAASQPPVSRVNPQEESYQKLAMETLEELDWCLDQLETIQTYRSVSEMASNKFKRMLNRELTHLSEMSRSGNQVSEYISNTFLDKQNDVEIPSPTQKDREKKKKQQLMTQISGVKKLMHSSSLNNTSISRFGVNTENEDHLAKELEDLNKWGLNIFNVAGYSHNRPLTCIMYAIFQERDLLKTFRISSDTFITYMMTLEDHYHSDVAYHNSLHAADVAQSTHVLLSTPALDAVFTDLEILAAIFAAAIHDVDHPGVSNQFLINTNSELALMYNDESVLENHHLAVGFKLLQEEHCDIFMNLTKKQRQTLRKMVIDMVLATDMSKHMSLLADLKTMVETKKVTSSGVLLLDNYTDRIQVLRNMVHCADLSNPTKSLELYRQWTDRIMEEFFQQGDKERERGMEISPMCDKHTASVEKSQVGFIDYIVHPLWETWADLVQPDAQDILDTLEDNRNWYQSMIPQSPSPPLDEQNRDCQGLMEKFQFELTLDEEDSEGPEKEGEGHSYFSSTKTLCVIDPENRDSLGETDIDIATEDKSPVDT", "test": "qHTS Assay for Inhibitors of PDE-IV (AID 607; active means well fitted activation curve with a large enough effect in the main read-out, with a control signal flat, not every such curve was filed as active)", "summary_of_the_method": "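Cell-based read-out of cAMP via a modified cyclic nucleotide-gated channel and membrane potential dye (535/590 nm) in HEK293 cells expressing PDE4 endogenously. Compounds tested up to 22.9 uM final; 100 uM RO 20-1724 reference.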"}, "[6]": {"target": "Cytochrome P450 2D6 (Homo sapiens) (UniProt P10635)", "sequence (P10635 whole entry, looked up)": "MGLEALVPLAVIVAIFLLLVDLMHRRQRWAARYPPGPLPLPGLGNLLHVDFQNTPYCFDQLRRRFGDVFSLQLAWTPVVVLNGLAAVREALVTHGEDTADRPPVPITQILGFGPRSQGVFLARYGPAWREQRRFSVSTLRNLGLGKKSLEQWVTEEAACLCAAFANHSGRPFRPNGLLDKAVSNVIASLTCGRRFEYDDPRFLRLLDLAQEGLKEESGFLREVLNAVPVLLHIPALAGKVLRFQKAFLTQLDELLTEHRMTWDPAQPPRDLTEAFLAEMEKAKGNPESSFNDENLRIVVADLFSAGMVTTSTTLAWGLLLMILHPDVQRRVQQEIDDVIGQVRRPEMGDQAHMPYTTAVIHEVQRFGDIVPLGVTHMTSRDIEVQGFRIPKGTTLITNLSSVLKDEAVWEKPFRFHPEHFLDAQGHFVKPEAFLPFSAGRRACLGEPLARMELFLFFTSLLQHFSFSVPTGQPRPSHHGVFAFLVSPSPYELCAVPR", "test": "qHTS Assay for Inhibitors and Substrates of Cytochrome P450 2D6 (AID 891);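 further: luciferin methyl ether substrate demethylated by CYP2D6 with NADPH regeneration; nearly all actives have a fitted effect of over 60% in size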", "summary_of_the_method": "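Luminescent read-out of luciferin formed by 5 nM human CYP2D6 demethylating 30 uM Luciferin-ME EGE (Km level) over 60 min at room temperature after NADPH regeneration addition. Data normalized to full inhibition by 1.43 uM quinidine.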"}, "[7]": {"target": "Peroxisome proliferator-activated receptor delta (Homo sapiens) (UniProt Q03181)", "sequence (Q03181 whole entry, looked up)": "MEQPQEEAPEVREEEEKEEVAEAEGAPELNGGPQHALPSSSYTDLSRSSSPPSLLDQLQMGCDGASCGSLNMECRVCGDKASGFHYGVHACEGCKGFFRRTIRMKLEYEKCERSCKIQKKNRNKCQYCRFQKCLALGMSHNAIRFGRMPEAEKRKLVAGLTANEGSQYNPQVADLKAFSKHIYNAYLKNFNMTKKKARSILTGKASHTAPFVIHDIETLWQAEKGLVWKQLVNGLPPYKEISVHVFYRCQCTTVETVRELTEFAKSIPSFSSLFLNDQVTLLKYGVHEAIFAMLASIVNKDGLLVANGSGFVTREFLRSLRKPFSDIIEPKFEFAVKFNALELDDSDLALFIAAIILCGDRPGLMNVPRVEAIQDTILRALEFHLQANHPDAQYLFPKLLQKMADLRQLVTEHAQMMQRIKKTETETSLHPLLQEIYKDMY", "test": "qHTS assay for small molecule agonists of peroxisome proliferator-activated receptor delta signaling (AID 588534; calls by dose curve)", "summary_of_the_method": "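Agonist-mode beta-lactamase reporter readout (CCF4 dye, 2 h at RT) after 18 h at 37 °C exposure to a titration; Hill-equation fitting gave EC50 and maximal response.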"}},
  "note": "Results filed as inconclusive are left out. Entries that show only a call come without a potency. The source made the active and inactive calls. Unless noted, the call rests on the fitted dose curve; in most records, active means well fitted curve in the direction sought with a large enough effect; inconclusive means small, poorly fitted or top-dose-only effect, or another doubt; inactive means no such curve, though single readings can be large; an effect the other way counts as inactive or inconclusive.",
  "data": [
    {"smiles": "CC1CCC2C(C)C(=O)OC3OC4(C)CCC1C32OO4", "note": "(stereo not given)", "values": [
      {"measurement": "outcome", "setting": "[1]", "value": "inactive"}
    ]},
    {"smiles": "CC1CC[C@@]2(OC1)O[C@@H]1[C@@H](O)[C@H]3C4CC[C@H]5C[C@@H](O[C@@H]6O[C@H](CO)[C@H](O[C@@H]7O[C@H](CO)[C@@H](O)[C@H](O[C@@H]8OC[C@@H](O)[C@H](O)[C@H]8O)[C@H]7O[C@@H]7O[C@H](CO)[C@@H](O)[C@H](O[C@@H]8O[C@H](CO)[C@@H](O)[C@H](O)[C@H]8O)[C@H]7O)[C@H](O)[C@H]6O)[C@H](O)C[C@]5(C)C4CC[C@]3(C)[C@H]1[C@@H]2C", "note": "(stereo not given in full)", "values": [
      {"measurement": "Potency", "setting": "[2]", "value": "inactive"},
      {"measurement": "outcome", "setting": "[1]", "value": "inactive"}
    ]},
    {"smiles": "O=P(N[C@@H](c1ccccc1)[C@@H]1C[C@H]1CO)(c1ccccc1)c1ccccc1", "values": [
      {"measurement": "outcome", "setting": "[3]", "value": "inactive"},
      {"measurement": "Potency", "setting": "[4]", "value": "inactive"}
    ]},
    {"smiles": "CNC(=O)[C@H]1C[C@@H]1[C@H](NP(=O)(c1ccccc1)c1ccccc1)c1ccccc1", "values": [
      {"measurement": "outcome", "setting": "[3]", "value": "inactive"},
      {"measurement": "outcome", "setting": "[5]", "value": "inactive"}
    ]},
    {"smiles": "CCC/C=C(\\CCC)C(NP(=O)(c1ccccc1)c1ccccc1)c1ccccc1", "note": "(stereo not given)", "values": [
      {"measurement": "outcome", "setting": "[3]", "value": "inactive"},
      {"measurement": "Potency", "setting": "[2]", "value": "6.31 µM (active)"},
      {"measurement": "Potency", "setting": "[4]", "value": "inactive"}
    ]},
    {"smiles": "COC(=O)[C@@H]1C[C@@H]1[C@@H](NP(=O)(c1ccccc1)c1ccccc1)c1ccccc1", "values": [
      {"measurement": "outcome", "setting": "[3]", "value": "inactive"},
      {"measurement": "outcome", "setting": "[5]", "value": "inactive"}
    ]},
    {"smiles": "COC(=O)[C@@]1(Cc2ccccc2)[C@H]2c3cc(C(=O)N(C)C)[nH]c3C[C@H]2CN1C(=O)c1ccccc1", "values": [
      {"measurement": "outcome", "setting": "[3]", "value": "inactive"},
      {"measurement": "outcome", "setting": "[5]", "value": "inactive"}
    ]},
    {"smiles": "O=CN1CC2CC(C1)c1cccc(=O)n1C2", "note": "(stereo not given)", "values": [
      {"measurement": "outcome", "setting": "[1]", "value": "inactive"}
    ]},
    {"smiles": "CCCC/C(C)=C/[C@@H](NP(=O)(c1ccccc1)c1ccccc1)c1ccccc1", "values": [
      {"measurement": "outcome", "setting": "[3]", "value": "inactive"},
      {"measurement": "Potency", "setting": "[2]", "value": "2.51 µM (active)"},
      {"measurement": "Potency", "setting": "[4]", "value": "inactive"}
    ]},
    {"smiles": "CCCc1cc2c(n1Cc1cccc(Cl)c1)C(C)C1CN(C(=O)c3ccccc3)C(C)(C(=O)OC)C21", "note": "(stereo not given)", "values": [
      {"measurement": "outcome", "setting": "[3]", "value": "inactive"},
      {"measurement": "outcome", "setting": "[5]", "value": "inactive"},
      {"measurement": "Potency", "setting": "[2]", "value": "5.01 µM (active)"},
      {"measurement": "Potency", "setting": "[4]", "value": "inactive"}
    ]},
    {"smiles": "CCCC[C@@H]1C[C@H]1C(NP(=O)(c1ccccc1)c1ccccc1)c1ccc(Cl)cc1", "note": "(stereo not given in full)", "values": [
      {"measurement": "outcome", "setting": "[3]", "value": "inactive"},
      {"measurement": "Potency", "setting": "[6]", "value": "inactive"}
    ]},
    {"smiles": "CCCc1cc2c(n1Cc1ccc(C)cc1)C(C)C1CN(C(=O)c3ccccc3)C(C)(C(=O)OC)C21", "note": "(stereo not given)", "values": [
      {"measurement": "outcome", "setting": "[3]", "value": "inactive"},
      {"measurement": "Potency", "setting": "[2]", "value": "3.16 µM (active)"},
      {"measurement": "Potency", "setting": "[4]", "value": "inactive"}
    ]},
    {"smiles": "COc1cc2c(cc1OC)[C@]13CCN4CC5=CCO[C@@H]6CC(=O)N2[C@@H]1[C@H]6[C@@H]5C[C@H]43", "values": [
      {"measurement": "outcome", "setting": "[3]", "value": "inactive"},
      {"measurement": "Potency", "setting": "[6]", "value": "inactive"}
    ]},
    {"smiles": "C=C(CC1(CNP(=O)(c2ccccc2)c2ccccc2)CC1)c1ccccc1", "values": [
      {"measurement": "outcome", "setting": "[3]", "value": "inactive"},
      {"measurement": "Potency", "setting": "[2]", "value": "3.98 µM (active)"},
      {"measurement": "Potency", "setting": "[4]", "value": "inactive"}
    ]},
    {"smiles": "C[C@@H]1O[C@H](O[C@H]2C[C@@H](O)[C@]3(CO)[C@H]4[C@H](O)C[C@]5(C)[C@@H](C6=CC(=O)OC6)CC[C@@]5(O)[C@H]4CC[C@]3(O)C2)[C@@H](O)[C@H](O)[C@H]1O", "values": [
      {"measurement": "outcome", "setting": "[3]", "value": "inactive"},
      {"measurement": "Potency", "setting": "[6]", "value": "inactive"}
    ]},
    {"smiles": "CCN1C[C@@]2(COC)[C@H](O)C[C@H](OC)[C@@]34[C@@H]5C[C@@]6(O)[C@H](OC(=O)c7ccccc7)[C@H]5[C@@](OC(C)=O)([C@H]([C@@H](OC)[C@H]23)[C@H]14)[C@H](O)[C@@H]6OC", "values": [
      {"measurement": "outcome", "setting": "[3]", "value": "inactive"},
      {"measurement": "Potency", "setting": "[6]", "value": "inactive"}
    ]},
    {"smiles": "C=C(C)c1ccccc1", "values": [
      {"measurement": "outcome", "setting": "[3]", "value": "inactive"},
      {"measurement": "Potency", "setting": "[2]", "value": "inactive"},
      {"measurement": "outcome", "setting": "[7]", "value": "inactive"}
    ]},
    {"smiles": "COc1ccc2c(c1OC)C(=O)O[C@@H]2[C@H]1c2cc3c(cc2CCN1C)OCO3", "values": [
      {"measurement": "outcome", "setting": "[3]", "value": "inactive"}
    ]},
    {"smiles": "O=C(Oc1ccc([N+](=O)[O-])cc1)N1CCC(N2CCCCC2)CC1", "values": [
      {"measurement": "outcome", "setting": "[3]", "value": "inactive"},
      {"measurement": "outcome", "setting": "[5]", "value": "inactive"}
    ]},
    {"smiles": "COC(=O)[C@@]1(Cc2ccc(F)cc2)[C@H]2c3cc(C(=O)N(C)C)[nH]c3C[C@H]2CN1C(=O)c1ccccc1", "values": [
      {"measurement": "outcome", "setting": "[3]", "value": "inactive"},
      {"measurement": "outcome", "setting": "[5]", "value": "inactive"},
      {"measurement": "Potency", "setting": "[2]", "value": "0.631 µM (active)"},
      {"measurement": "Potency", "setting": "[4]", "value": "inactive"}
    ]},
    {"smiles": "O=C1C[C@@H]2OCC=C3CN4CC[C@]56c7ccccc7N1[C@H]5[C@@H]2[C@H]3C[C@@H]46", "values": [
      {"measurement": "outcome", "setting": "[3]", "value": "inactive"},
      {"measurement": "outcome", "setting": "[5]", "value": "inactive"}
    ]},
    {"smiles": "COC(=O)[C@@H]1C[C@@]1(C)[C@@H](NP(=O)(c1ccccc1)c1ccccc1)c1ccccc1", "values": [
      {"measurement": "outcome", "setting": "[3]", "value": "inactive"},
      {"measurement": "Potency", "setting": "[2]", "value": "7.94 µM (active)"},
      {"measurement": "Potency", "setting": "[4]", "value": "inactive"}
    ]},
    {"smiles": "COc1ccc2c(c1OC)C(=O)O[C@@H]2C1c2cc3c(cc2CCN1C)OCO3", "note": "(stereo not given in full)", "values": [
      {"measurement": "outcome", "setting": "[1]", "value": "inactive"}
    ]},
    {"smiles": "C[C@@]1([C@@H](NP(=O)(c2ccccc2)c2ccccc2)c2ccccc2)C[C@H]1CCO", "values": [
      {"measurement": "outcome", "setting": "[3]", "value": "inactive"},
      {"measurement": "Potency", "setting": "[2]", "value": "7.94 µM (active)"},
      {"measurement": "Potency", "setting": "[4]", "value": "inactive"}
    ]}
  ]
}
